From PubChem BioAssay AID2289 (National Center for Advancing Translational Sciences (NCATS), 2010)
The campaign covered roughly 340,000 compounds. About 3,300 (0.97%) were called active. Roughly 9% stayed inconclusive and do not appear here. The call rests on the fitted dose curve; in most records, active means well fitted inhibition curve with a large enough effect; inconclusive means small, poorly fitted or top-dose-only effect, or effect the other way; inactive means flat fitted curve, though single readings scatter. This is one part of the list.
Potency means the concentration at half of the fitted maximal effect.

Experiment: qHTS Assay for Modulators of miRNAs and/or Inhibitors of miR-21; further: nearly all actives have a fitted effect of over 55% in size
Details: HeLa miR-21-FLuc reporter, luciferase luminescence, 48 h; actives lower the signal
Text: MLSCN Grant: 1 R21 NS059478-01 Assay Provider: Qihong Huang, The Wistar Institute NCGC Assay Overview: MicroRNAs (miRNAs) are endogenously encoded small (~20-25 nucleotides), nonprotein-coding RNAs that are involved in post-transcriptional repression of target messenger RNAs (mRNAs) (Le and Hannon, 2004). Estimated to be involved in the regulation of 30% of all protein-coding mRNAs (Filipowicz et al., 2008), miRNAs play a significant role in many biological processes including cellular differentiation and tissue development (Ghildiyal and Zamore, 2009).
NCGC Assay Protocol Summary: Reagents: HeLa cells stably expressing firefly luciferase (FLuc) under the control of a CMV promoter (upstream) and a miR-21 binding sequence directly downstream of the gene. These cells endogenously express miR-21. Control compounds used were compound C3 (provided by collaborator), N6-phenyladenosine (MP Biomedicals, 0215379625), and DMSO. Assay Summary: 6uL of HeLa miR-21-FLuc cells in assay buffer (DMEM, Invitrogen #21063-029; 10% FBS, HyClone #SH30071.03) were dispensed at 2000cells/well (3.3 x 10^5 cells/mL) into Greiner solid-white TC-treated 1536-well plates using a Multidrop Combi (Thermo Fisher Scientific). Plates were incubated for one hour at 37 degree Celsius, 95% humidity, 5% CO2. These assay plates were then treated with 23nL of compound or DMSO using a Kalypsys pin tool, which allows for delivery of a 24-point titration of each compound to the assay plate, with a final compound concentration ranging from approximately 40uM to 5pM. Assay plates were then incubated for 48 hours. After incubation, plates were allowed to come to RT for one hour prior to delivery of 3uL of 3X luciferase detection reagent. After a 15 minute incubation to allow for cell lysis, luciferase activity was measured using a ViewLux CCD imager (PerkinElmer), with an average exposure time of 2-12 seconds. Keywords: NIH Roadmap, MLPCN, MLSMR, qHTS, miR-21, microRNA, firefly luciferase, FLuc.
For O=c1[nH]n(Cc2ccccc2)c(=O)c2ccccc12, the Potency was 13.1 µM (active). With O=C(NC(=S)Nc1nc2ccccc2s1)c1cccs1 the Potency was 0.521 µM (active). With Cc1ccc2nc(NC(=S)NC(=O)c3cccs3)sc2c1 the Potency was 0.656 µM (active). In the case of O=S(=O)(c1cc(F)ccc1F)N1CCC2(CC1)OCCO2, the Potency is reported as 5.21 µM (active). With COc1ccc(NC(=O)c2sc3nc[nH]c(=O)c3c2C)cc1 the Potency was 5.85 µM (active). With COc1ccc(C(=O)c2cc3cccc(OC)c3o2)cc1 the Potency was 3.29 µM (active). For COc1cc(OC)c(C(=O)Nc2ccc3ccccc3c2)cc1OC, the Potency was 2.93 µM (active). In the case of COc1cc2ccccc2cc1C(=O)NC(=S)Nc1cccc(C(=O)O)c1, the Potency is reported as 14.7 µM (active). With COc1ccc(NC(=O)c2ccc3nc[nH]c3c2)cc1 the Potency was 7.36 µM (active). In the case of COc1cc(OC)c(C(=O)Nc2ccc(N(C)C)cc2)cc1OC, the Potency is reported as 8.26 µM (active). With COc1cccc2cc(C(=O)N3CCc4ccccc4C3)c(=O)oc12 the Potency was 16.5 µM (active). With O=C(Nc1ccc2ccccc2c1)c1cc(F)c(F)cc1Cl the Potency was 0.656 µM (active). For COc1cccc(NC(=O)c2cc3cccc(OC)c3o/c2=N\O)c1, the Potency was 0.414 µM (active). With COc1ccc(-c2cccc(C(=O)Nc3cccc(C(=O)O)c3)c2)cc1 the Potency was 6.56 µM (active). In the case of COc1cccc2cc(C(=O)Nc3ccc(C)cc3)c(=O)oc12, the Potency is reported as 0.736 µM (active). In the case of COc1ccc(C(=O)Nc2ccc3cn[nH]c3c2)c(OC)c1, the Potency is reported as 4.65 µM (active). With CCOC(=O)CC(NC(=O)c1cc2cccc(OC)c2oc1=O)c1ccc(OC)cc1 (stereo not given) the Potency was 16.5 µM (active). In the case of COc1cccc(NC(=O)c2cc3ccccc3cc2OC)c1, the Potency is reported as 2.33 µM (active). In the case of COc1ccc(C(c2c(O)ccc3ccccc23)N2CCOCC2)c(OC)c1 (stereo not given), the Potency is reported as 11.7 µM (active). For Cc1ccsc1C1NC(=O)c2c(sc3c2CCCC3)N1 (stereo not given), the Potency was 5.85 µM (active). For CCN(CC)c1ccc(NC(=O)C2CC3CCC2C3)cc1 (stereo not given), the Potency was 10.4 µM (active). In the case of O=[N+]([O-])c1cc(C(F)(F)F)ccc1NCCOc1ccccc1, the Potency is reported as 7.36 µM (active). In the case of O=[N+]([O-])c1ccccc1NCCOc1ccccc1, the Potency is reported as 7.36 µM (active). In the case of Cc1cccc(C(=O)NC2CCCCCCC2)c1, the Potency is reported as 2.93 µM (active). For O=C(NC1CC1)c1ccc(-c2ccccc2)cc1, the Potency was 3.69 µM (active). With N#Cc1ccc(C(=O)NC2CCCCCCC2)cc1 the Potency was 5.85 µM (active). For O=C(NC1CCCCC1)c1ccc2c(c1)OCCO2, the Potency was 2.93 µM (active). In the case of N#Cc1nc(COc2ccccc2F)oc1N1CCCCCC1, the Potency is reported as 16.5 µM (active). In the case of N#Cc1nc(-c2ccccc2Cl)oc1N1CCCCC1, the Potency is reported as 16.5 µM (active). For N#Cc1nc(COc2ccccc2)oc1N1CCCCC1, the Potency was 13.1 µM (active).
